Results from PubChem BioAssay (NCI).
The panel holds about 83,000 compounds, 20% with a hit somewhere; the sample as a whole holds those more often.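 The endpoint reported here, percent growth, reads 100 for growth as untreated, 0 for no net growth and -100 for all cells dead.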 Values without a mark were called inactive. Active and inactive are the calls of the source. How the source made its calls: active means growth percent below 10; inactive means the rest.

What follows are compounds tested on LOX IMVI melanoma (assay: NCI-60 one-dose screen, 48 h (100 = growth as untreated, 0 = no growth, -100 = all killed)). Conditions: 10 µM.
`S=c1nc(-c2ccccn2)c(-c2ccccn2)n[nH]1` was tested, and the growth was 95.9%. Compound `O=C(O)c1ccc(OCc2ccccc2)cc1` has a growth of 98.3%. `CCC(=O)Oc1c(C)cc(O)c2ccccc12` was tested, and the growth was 75%. With `Cc1nc(O)cc(=O)[nH]1` the growth was 108%. Work on `CC(=O)NNC(=S)/N=C\C(C(=O)c1ccccc1)=C(/O)c1ccccc1` yielded a growth of 94%. With `OCC(O)COc1ccc(Cl)cc1Cl` (centres undefined) the growth was 111%. `ClCc1cccc2c(CCl)cccc12` was tested, and the growth was -51.8% (active). Work on `COc1c(CNC(=O)CCl)cc2[nH]c(C)cc2c1CNC(=O)CCl` yielded a growth of 34%. `CC(=O)Nc1ccc(/C=C2\SC(=S)N(/C=C(\C(C)=O)C(N)=O)C2=O)cc1` was tested, and the growth was 78.3%. With `CC(CO)(CO)C(=O)O` the growth was 97.9%. In the case of `COC(=O)c1ccc([N+](=O)[O-])c(C)c1`, the growth is reported as 107%. `CC(C)c1ncc([N+](=O)[O-])n1C` showed a growth of 108%. Compound `CC(=O)c1cccc(NS(=O)(=O)c2ccc(C)cc2)c1` has a growth of 66.5%. For `Clc1ccc(-c2noc(/C=C\c3ccccc3)n2)cc1`, the growth was 97.5%. Work on `OC1Cc2ccccc2C1` yielded a growth of 93.3%. Compound `CC(=O)Nc1ccc(O)c(C)c1` has a growth of 95.4%. With `Oc1ccc(N=Cc2ccc(OCc3ccccc3)cc2)cc1` the growth was 100%. With `CCCCNC(=O)c1ccc(OCC)cc1` the growth was 95.2%. `CSc1nc2[nH]ncc2c(=O)[nH]1` showed a growth of 97.2%. `Cc1ccc2nc(-c3ccc(N=Cc4ccccc4O)cc3)sc2c1` was tested, and the growth was 86.9%. Compound `O=C(CCCl)OCCOc1ccccc1` has a growth of 96.6%. `CCC1CCC(C)NC1` (centres undefined) showed a growth of 95.9%. For `COc1cc(C(=O)N2CCN(c3ccccc3)CC2)c2ccccc2n1`, the growth was 16.5%. `NNc1ncnc2nc[nH]c12` gave a growth of 30.9%. For `FC(F)(F)c1cc(NC2=NCCN=C(Nc3cc(C(F)(F)F)cc(C(F)(F)F)c3)SS2)cc(C(F)(F)F)c1`, the growth was 50.5%. `Nc1ncnc(Nc2ccccc2)n1` gave a growth of 104%. `c1ccc2[nH]c(Cc3nc4ccccc4[nH]3)nc2c1` was tested, and the growth was 109%. `CC(C)(N)CO[C@H]1C[C@H]2CC[C@@]1(C)C2(C)C` gave a growth of 98.6%. With `Nc1ncc([N+](=O)[O-])cn1` the growth was 99.7%. Compound `Cc1cc(CC(=O)NCCO)n(CCO)c(=O)c1` has a growth of 98.8%. `NNC(=O)N/N=C1\C(=O)N(c2nccs2)C(=O)C(=O)C1c1nc2ccccc2s1` (centres undefined) gave a growth of 96.3%. In the case of `Nc1nc(Cl)cc(Cl)n1`, the growth is reported as 92.5%. Work on `CC(=O)c1cccc(O)c1` yielded a growth of 94.6%. `O=c1n(CC2CO2)c(=O)n(CC2CO2)n1CC1CO1` (centres undefined) gave a growth of 52.1%. With `O=C(O)c1c[nH]c2ccccc2c1=O` the growth was 97.2%. Compound `CC1(C)CCC(C)(C)NC(=S)N1` has a growth of 96.1%. `NC(=O)OCCO` was tested, and the growth was 94.6%.

What follows are compounds tested on SK-MEL-28 melanoma in the same assay as above. Conditions: 10 µM unless noted.
Work on `S=c1nc(-c2ccccn2)c(-c2ccccn2)n[nH]1` yielded a growth of 114%. With `O=C(O)c1ccc(OCc2ccccc2)cc1` the growth was 101%. With `CCC(=O)Oc1c(C)cc(O)c2ccccc12` the growth was 119%. In the case of `Cc1nc(O)cc(=O)[nH]1`, the growth is reported as 110%. Compound `CC(=O)NNC(=S)/N=C\C(C(=O)c1ccccc1)=C(/O)c1ccccc1` has a growth of 106%. Compound `OCC(O)COc1ccc(Cl)cc1Cl` (centres undefined) has a growth of 96.5%. Work on `ClCc1cccc2c(CCl)cccc12` yielded a growth of 83.7%. `COc1c(CNC(=O)CCl)cc2[nH]c(C)cc2c1CNC(=O)CCl` gave a growth of 63.2%. `CC(=O)Nc1ccc(/C=C2\SC(=S)N(/C=C(\C(C)=O)C(N)=O)C2=O)cc1` gave a growth of 93.4%. Work on `CC(CO)(CO)C(=O)O` yielded a growth of 110%. `COC(=O)c1ccc([N+](=O)[O-])c(C)c1` was tested, and the growth was 102%. For `CC(C)c1ncc([N+](=O)[O-])n1C`, the growth was 119%. Work on `CC(=O)c1cccc(NS(=O)(=O)c2ccc(C)cc2)c1` yielded a growth of 78.5%. `Clc1ccc(-c2noc(/C=C\c3ccccc3)n2)cc1` was tested, and the growth was 106%. `OC1Cc2ccccc2C1` gave a growth of 102%. `CC(=O)Nc1ccc(O)c(C)c1` showed a growth of 103%. Work on `Oc1ccc(N=Cc2ccc(OCc3ccccc3)cc2)cc1` yielded a growth of 106%. `CCCCNC(=O)c1ccc(OCC)cc1` was tested, and the growth was 101%. `CSc1nc2[nH]ncc2c(=O)[nH]1` showed a growth of 106%. `Cc1ccc2nc(-c3ccc(N=Cc4ccccc4O)cc3)sc2c1` was tested, and the growth was 110%. For `O=C(CCCl)OCCOc1ccccc1`, the growth was 107%. `CCC1CCC(C)NC1` (centres undefined) was tested, and the growth was 102%. For `COc1cc(C(=O)N2CCN(c3ccccc3)CC2)c2ccccc2n1`, the growth was 54.6%. Work on `NNc1ncnc2nc[nH]c12` yielded a growth of 105%. With `FC(F)(F)c1cc(NC2=NCCN=C(Nc3cc(C(F)(F)F)cc(C(F)(F)F)c3)SS2)cc(C(F)(F)F)c1` the growth was 74.7%. `Nc1ncnc(Nc2ccccc2)n1` showed a growth of 107%. Work on `c1ccc2[nH]c(Cc3nc4ccccc4[nH]3)nc2c1` yielded a growth of 94.3%. With `CC(C)(N)CO[C@H]1C[C@H]2CC[C@@]1(C)C2(C)C` the growth was 94.7%. Compound `Nc1ncc([N+](=O)[O-])cn1` has a growth of 103%. Compound `Cc1cc(CC(=O)NCCO)n(CCO)c(=O)c1` has a growth of 118%. For `NNC(=O)N/N=C1\C(=O)N(c2nccs2)C(=O)C(=O)C1c1nc2ccccc2s1` (centres undefined), the growth was 112%. Work on `Nc1nc(Cl)cc(Cl)n1` yielded a growth of 119%. In the case of `CC(=O)c1cccc(O)c1`, the growth is reported as 109%. `O=c1n(CC2CO2)c(=O)n(CC2CO2)n1CC1CO1` (centres undefined) showed a growth of 93%. Work on `O=C(O)c1c[nH]c2ccccc2c1=O` yielded a growth of 102%. `CC1(C)CCC(C)(C)NC(=S)N1` showed a growth of 109%. `NC(=O)OCCO` was tested, and the growth was 113%.
